# Source: the supplement of paper PMC11732987, “Enantioselective OTUD7B fragment discovery through chemoproteomics screening and high-throughput optimisation” (Communications Chemistry, 2025)
# Values without a mark were called inactive.
# Key:
# Experiment in all cases: log2 ratio of Biotin-Ahx-Ub-VS probe labelling (fragment/DMSO); higher = less target engagement (more negative = stronger competition), active = hit call of the paper (q ≤ 0.05, log2 ratio ≤ -1)
# Settings in all cases: compound concentration: 200 uM; treatment time: 3 h
# USP19 = target: T1, USP19 (UniProt O94966)
# T1 sequence (whole entry): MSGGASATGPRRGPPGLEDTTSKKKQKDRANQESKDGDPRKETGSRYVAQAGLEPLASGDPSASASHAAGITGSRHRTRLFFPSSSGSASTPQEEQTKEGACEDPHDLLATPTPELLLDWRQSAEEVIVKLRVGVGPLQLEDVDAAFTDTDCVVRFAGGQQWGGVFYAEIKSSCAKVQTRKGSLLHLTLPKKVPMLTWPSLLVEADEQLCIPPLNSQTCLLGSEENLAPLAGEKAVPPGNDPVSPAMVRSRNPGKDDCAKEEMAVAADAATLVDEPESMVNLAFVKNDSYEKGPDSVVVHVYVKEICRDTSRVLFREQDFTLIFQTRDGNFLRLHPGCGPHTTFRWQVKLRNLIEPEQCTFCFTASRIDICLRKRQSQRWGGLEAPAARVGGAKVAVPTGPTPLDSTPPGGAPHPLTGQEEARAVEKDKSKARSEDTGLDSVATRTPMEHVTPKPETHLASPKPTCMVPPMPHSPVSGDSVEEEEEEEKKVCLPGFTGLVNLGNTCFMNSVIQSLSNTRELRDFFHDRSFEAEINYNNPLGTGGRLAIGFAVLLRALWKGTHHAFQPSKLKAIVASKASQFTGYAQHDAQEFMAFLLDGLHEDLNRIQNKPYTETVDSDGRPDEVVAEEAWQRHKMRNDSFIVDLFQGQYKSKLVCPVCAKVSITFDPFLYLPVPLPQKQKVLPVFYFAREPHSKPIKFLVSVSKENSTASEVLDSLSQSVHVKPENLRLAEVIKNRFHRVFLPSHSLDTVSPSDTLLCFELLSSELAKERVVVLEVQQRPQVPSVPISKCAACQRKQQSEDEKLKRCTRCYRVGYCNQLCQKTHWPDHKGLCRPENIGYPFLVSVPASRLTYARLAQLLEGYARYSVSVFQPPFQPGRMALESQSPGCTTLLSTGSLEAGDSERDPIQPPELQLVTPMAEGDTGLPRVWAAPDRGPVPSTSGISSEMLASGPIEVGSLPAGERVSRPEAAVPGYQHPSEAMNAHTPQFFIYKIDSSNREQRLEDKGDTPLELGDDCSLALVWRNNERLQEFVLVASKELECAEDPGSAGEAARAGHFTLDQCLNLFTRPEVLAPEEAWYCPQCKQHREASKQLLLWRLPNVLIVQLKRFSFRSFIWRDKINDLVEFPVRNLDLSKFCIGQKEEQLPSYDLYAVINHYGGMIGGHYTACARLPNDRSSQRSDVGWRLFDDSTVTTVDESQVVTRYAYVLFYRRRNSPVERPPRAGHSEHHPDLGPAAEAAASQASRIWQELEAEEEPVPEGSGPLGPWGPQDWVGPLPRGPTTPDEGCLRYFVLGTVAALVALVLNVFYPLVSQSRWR
# In short: (§1)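 The table lists average log2 ratios of fragment over vehicle, from an unpaired t-test on global-median-normalised Spectronaut label-free quantities. Proteins with ≥2 unique peptides were used. Samples were HEK293T lysate (495 µg) treated in triplicate with fragment at 200 µM or vehicle for 3 h, then with Biotin-Ahx-Ub-VS (0.5 µM final) for 1 h, with labelled DUBs NeutrAvidin-enriched and run by diaPASEF LC-MS/MS.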
# USP22 = target: T2, USP22 (UniProt Q9UPT9)
# T2 sequence (whole entry): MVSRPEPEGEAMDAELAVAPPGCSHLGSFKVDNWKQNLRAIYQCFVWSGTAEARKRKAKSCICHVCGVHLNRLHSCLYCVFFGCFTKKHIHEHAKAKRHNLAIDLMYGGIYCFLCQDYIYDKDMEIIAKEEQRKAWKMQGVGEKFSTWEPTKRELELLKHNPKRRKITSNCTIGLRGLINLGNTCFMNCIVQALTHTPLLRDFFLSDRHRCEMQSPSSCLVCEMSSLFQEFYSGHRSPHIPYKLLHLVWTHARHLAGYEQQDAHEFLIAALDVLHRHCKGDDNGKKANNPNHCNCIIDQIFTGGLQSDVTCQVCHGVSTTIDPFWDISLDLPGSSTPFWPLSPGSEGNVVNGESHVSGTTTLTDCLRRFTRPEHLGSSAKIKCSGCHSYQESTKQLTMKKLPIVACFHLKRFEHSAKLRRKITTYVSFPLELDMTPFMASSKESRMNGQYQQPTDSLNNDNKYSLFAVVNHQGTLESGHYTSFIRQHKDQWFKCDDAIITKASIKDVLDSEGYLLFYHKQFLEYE
# In short: as §1
# USP24 = USP24 (UniProt Q9UPU5)
# In short: as §1
# USP25 = target: T3, USP25 (UniProt Q9UHP3)
# T3 sequence (whole entry): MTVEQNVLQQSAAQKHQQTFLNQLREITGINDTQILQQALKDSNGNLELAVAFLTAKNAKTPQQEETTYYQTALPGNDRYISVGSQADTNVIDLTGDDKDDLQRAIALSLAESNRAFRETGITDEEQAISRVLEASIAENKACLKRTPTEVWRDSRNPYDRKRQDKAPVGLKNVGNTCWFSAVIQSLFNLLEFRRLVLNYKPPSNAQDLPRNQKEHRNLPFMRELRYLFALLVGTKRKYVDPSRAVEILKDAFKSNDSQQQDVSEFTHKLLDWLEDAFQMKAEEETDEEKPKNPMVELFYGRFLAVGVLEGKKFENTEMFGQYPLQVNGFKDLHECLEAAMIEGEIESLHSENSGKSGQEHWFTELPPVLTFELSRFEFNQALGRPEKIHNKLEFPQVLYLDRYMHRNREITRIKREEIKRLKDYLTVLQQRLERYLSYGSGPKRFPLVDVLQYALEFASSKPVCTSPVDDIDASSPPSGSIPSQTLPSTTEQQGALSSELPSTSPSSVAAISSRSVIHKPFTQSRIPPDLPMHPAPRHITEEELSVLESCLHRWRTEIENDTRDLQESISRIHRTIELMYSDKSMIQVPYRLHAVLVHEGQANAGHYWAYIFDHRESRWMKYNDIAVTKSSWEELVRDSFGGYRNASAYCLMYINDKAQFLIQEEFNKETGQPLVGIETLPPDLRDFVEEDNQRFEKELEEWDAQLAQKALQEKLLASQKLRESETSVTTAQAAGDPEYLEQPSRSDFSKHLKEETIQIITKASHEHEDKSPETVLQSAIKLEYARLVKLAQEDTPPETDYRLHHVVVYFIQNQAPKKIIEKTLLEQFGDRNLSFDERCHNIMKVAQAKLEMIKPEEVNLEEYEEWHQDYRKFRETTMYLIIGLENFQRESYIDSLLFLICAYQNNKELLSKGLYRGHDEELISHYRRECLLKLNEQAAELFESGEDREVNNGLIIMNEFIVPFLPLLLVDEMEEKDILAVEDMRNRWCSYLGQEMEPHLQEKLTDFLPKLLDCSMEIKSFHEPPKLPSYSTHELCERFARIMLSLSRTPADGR
# In short: as §1
# USP28 = target: T4, USP28 (UniProt Q96RU2)
# T4 sequence (whole entry): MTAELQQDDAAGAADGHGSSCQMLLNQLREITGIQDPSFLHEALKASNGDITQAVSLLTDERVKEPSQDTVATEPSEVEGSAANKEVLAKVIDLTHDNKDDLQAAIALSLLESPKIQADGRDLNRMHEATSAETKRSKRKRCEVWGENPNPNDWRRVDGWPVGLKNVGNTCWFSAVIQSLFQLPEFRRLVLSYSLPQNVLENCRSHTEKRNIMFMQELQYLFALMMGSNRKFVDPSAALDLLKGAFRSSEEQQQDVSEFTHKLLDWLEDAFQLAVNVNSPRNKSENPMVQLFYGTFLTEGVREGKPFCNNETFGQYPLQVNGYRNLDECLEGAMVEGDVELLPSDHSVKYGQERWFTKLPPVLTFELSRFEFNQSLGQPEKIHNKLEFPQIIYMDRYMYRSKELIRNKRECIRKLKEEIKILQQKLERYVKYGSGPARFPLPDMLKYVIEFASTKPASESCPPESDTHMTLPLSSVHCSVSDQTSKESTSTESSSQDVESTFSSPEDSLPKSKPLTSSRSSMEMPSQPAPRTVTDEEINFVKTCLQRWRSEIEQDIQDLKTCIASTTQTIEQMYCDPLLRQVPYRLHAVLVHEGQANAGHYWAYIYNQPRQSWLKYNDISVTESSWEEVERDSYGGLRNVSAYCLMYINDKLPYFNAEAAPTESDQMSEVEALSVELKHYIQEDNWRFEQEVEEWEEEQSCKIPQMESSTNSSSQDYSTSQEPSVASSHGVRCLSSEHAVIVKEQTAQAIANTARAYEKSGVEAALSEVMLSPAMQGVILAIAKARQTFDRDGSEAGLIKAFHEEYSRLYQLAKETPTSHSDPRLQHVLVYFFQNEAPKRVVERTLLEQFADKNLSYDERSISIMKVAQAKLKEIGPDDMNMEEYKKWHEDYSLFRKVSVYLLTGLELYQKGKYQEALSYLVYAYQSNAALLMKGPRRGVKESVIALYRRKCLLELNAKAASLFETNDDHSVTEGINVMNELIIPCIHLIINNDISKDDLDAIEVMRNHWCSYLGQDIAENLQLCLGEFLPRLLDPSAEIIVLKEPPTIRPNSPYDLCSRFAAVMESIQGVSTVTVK
# In short: as §1
# USP24, sequence (Q9UPU5 whole entry): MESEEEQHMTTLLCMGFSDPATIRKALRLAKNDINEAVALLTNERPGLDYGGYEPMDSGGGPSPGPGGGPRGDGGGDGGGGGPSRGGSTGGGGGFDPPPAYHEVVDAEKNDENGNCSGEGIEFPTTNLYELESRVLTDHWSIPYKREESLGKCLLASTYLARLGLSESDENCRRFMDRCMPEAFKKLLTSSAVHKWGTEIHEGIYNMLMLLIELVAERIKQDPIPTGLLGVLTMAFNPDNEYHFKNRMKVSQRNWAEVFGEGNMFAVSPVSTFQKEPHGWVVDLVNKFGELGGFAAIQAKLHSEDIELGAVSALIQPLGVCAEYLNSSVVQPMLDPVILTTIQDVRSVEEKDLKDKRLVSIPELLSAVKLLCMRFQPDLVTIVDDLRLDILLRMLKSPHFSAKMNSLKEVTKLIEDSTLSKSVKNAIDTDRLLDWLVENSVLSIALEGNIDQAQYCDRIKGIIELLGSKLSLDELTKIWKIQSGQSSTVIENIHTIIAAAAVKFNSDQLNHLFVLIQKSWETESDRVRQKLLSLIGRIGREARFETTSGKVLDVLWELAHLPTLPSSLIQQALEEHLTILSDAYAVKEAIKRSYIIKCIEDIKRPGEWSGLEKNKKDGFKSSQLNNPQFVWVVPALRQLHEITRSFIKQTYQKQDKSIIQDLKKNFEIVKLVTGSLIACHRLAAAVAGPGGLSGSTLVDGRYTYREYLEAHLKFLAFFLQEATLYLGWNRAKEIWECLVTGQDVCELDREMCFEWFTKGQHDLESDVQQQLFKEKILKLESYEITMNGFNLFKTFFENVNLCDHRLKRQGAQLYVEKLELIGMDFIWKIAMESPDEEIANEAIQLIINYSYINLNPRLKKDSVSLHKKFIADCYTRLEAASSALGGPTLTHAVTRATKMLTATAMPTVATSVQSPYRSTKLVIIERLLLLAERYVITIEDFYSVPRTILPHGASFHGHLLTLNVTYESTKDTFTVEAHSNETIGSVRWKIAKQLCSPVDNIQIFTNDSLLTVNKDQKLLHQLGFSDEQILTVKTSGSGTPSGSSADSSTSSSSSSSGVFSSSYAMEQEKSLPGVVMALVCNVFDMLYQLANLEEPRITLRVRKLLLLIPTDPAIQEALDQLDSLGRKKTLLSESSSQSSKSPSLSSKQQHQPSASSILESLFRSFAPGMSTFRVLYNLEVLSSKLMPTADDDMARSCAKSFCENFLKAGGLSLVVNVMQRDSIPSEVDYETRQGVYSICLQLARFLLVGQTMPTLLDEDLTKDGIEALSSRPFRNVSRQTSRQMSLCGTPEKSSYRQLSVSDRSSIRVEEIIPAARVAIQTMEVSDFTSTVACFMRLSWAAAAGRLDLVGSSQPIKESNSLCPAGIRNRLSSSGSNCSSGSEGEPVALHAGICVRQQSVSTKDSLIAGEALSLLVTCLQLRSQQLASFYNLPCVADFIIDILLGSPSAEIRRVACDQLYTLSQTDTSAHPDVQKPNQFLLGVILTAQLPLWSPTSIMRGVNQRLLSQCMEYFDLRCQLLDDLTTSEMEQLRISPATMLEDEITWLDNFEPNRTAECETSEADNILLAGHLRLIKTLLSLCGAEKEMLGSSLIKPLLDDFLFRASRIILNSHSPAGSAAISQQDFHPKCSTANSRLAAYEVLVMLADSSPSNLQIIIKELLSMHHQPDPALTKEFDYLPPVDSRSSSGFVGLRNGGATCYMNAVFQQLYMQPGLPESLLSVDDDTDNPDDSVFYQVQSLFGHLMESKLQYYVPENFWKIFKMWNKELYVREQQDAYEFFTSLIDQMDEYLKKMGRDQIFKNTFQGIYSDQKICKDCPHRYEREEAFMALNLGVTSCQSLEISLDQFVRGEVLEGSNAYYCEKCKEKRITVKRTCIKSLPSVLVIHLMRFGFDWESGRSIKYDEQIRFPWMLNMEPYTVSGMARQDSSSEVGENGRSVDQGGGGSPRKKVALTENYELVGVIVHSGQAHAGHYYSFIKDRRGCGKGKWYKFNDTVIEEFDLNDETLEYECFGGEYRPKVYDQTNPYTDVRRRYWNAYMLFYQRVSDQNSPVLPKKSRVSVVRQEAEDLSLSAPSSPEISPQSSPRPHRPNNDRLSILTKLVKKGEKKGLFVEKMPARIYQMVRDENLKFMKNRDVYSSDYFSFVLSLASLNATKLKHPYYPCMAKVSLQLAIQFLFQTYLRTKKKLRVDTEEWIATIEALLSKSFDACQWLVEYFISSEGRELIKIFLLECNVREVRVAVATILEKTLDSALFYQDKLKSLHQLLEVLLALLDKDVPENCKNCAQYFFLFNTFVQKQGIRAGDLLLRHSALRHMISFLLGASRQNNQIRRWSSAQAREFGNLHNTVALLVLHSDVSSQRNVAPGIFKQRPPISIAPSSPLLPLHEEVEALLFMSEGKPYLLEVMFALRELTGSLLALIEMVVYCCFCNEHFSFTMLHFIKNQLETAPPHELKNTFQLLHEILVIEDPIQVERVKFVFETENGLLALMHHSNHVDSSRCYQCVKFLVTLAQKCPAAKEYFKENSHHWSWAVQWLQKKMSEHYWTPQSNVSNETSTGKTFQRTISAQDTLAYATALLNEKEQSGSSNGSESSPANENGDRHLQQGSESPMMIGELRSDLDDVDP
compound,measurement,setting,value
CC(=O)Nc1ccc(NC(=O)CCl)cc1,log2 ratio of Biotin-Ahx-Ub-VS probe labelling,USP19,-0.179
same,log2 ratio of Biotin-Ahx-Ub-VS probe labelling,USP22,-0.0522
same,log2 ratio of Biotin-Ahx-Ub-VS probe labelling,USP24,-0.314
same,log2 ratio of Biotin-Ahx-Ub-VS probe labelling,USP25,-1.33 (active)
same,log2 ratio of Biotin-Ahx-Ub-VS probe labelling,USP28,-0.938
